Molecules are shown by their SMILES. Where a name gives a salt, the structure may show the parent alone. ± gives the standard deviation of the averaged measurements.

We go through 37 molecules from the supplement of paper PMC7393113.

The assay deals with iBMDM (immortalised mouse bone-marrow-derived macrophages), LPS-stimulated. The experiment in a line: mitochondrial superoxide (MitoSOX fluorescence) fold increase over unstimulated control; higher = more LPS-induced mitochondrial ROS (less inhibition). Particulars: inhibitor concentration: 500 nM; LPS: 100 ng/ml; time after LPS: 2 h. Put shortly:
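Mitochondrial superoxide values are mean fold induction compared with untreated macrophages. Triplicate wells of immortalised mouse bone-marrow-derived macrophages in phenol-red-free 1% FCS/DMEM received kinase inhibitors (500 nM) for 30 min, then 1 μM MitoSox for 10 min, then LPS (100 ng/ml). Fluorescence (510/580 nm) was taken every 60 min for 4 h.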
As for `Cc1cc(O)c2c(c1)C(=O)c1cccc(O)c1C2=O` [Chrysophanic Acid], the mitochondrial superoxide came to 1.36 ± 0.097.

Molecule `N#CC(=C(/N)Sc1ccccc1N)/C(C#N)=C(\N)Sc1ccccc1N` registered a mitochondrial superoxide of 1.4 ± 0.048.

The molecule `COc1ccc(-c2nc(N3CCOCC3)c3sc(CN(C)c4ncc(C(=O)NO)cn4)cc3n2)cn1` gave a mitochondrial superoxide of 1.52 ± 0.1.

In turn, `NCC(=O)Nc1ccc(-n2nc(C(F)(F)F)cc2-c2ccc3c(ccc4ccccc43)c2)cc1` returned a mitochondrial superoxide of 1.41 ± 0.031.

With `CNC(=O)c1ccccc1Nc1nc(Nc2ccc(N3CCOCC3)cc2OC)ncc1Cl`, the mitochondrial superoxide turned out to be 1.11 ± 0.056.

As for `CCC(=O)N1CCN(c2ccc(-n3c(=O)ccc4cnc5ccc(-c6cnc7ccccc7c6)cc5c43)cc2C(F)(F)F)CC1` [Torin 1], the mitochondrial superoxide was 1.24 ± 0.033.

`COc1ccc(C(=O)Nc2sc3c(c2C(N)=O)CCCC3)cc1OC` had a mitochondrial superoxide of 1.49 ± 0.045.

For the molecule `Cc1nc(Nc2ncc(C(=O)Nc3c(C)cccc3Cl)s2)cc(N2CCN(CCO)CC2)n1` [Dasatinib], the mitochondrial superoxide is 1.61 ± 0.069.

In turn, `CC[C@H](Nc1ncnc2[nH]cnc12)c1nc2cccc(F)c2c(=O)n1-c1ccccc1` [CAL-101 (Idelalisib, GS-1101)] showed a mitochondrial superoxide of 1.4 ± 0.06.

For `c1cncc(CN2CCC(n3ncc4c(N5CCOCC5)nc(-c5ccc6[nH]ccc6c5)nc43)CC2)c1`, the mitochondrial superoxide was found to be 1.48 ± 0.077.

`C[C@]1(O)C[C@@H](c2nc(-c3ccc4ccc(-c5ccccc5)nc4c3)c3c(N)nccn32)C1` [OSI-906 (Linsitinib)] returned a mitochondrial superoxide of 1.51 ± 0.21.

`CCc1cc2c(cc1N1CCC(N3CCOCC3)CC1)C(C)(C)c1[nH]c3cc(C#N)ccc3c1C2=O` displayed a mitochondrial superoxide of 1.4 ± 0.066.

`Cn1cnc2c(F)c(Nc3ccc(Br)cc3F)c(C(=O)NOCCO)cc21` gave a mitochondrial superoxide of 1.26 ± 0.038.

The molecule `Cc1cc(F)c(Nc2ncnc3cc(OCc4ccccc4)ccc23)cc1O` returned a mitochondrial superoxide of 1.11 ± 0.018.

In the case of `Nc1nccc(Oc2ccc(NC(=O)c3c[nH]cc(-c4ccc(F)cc4)c3=O)cc2F)c1Cl`, the mitochondrial superoxide was 1.22 ± 0.043.

As to `COc1cc(Nc2c(C#N)cnc3cc(OCCCN4CCN(C)CC4)c(OC)cc23)c(Cl)cc1Cl` [Bosutinib (SKI-606)], the mitochondrial superoxide was 1.66 ± 0.056.

Consider `Oc1ccc(Nc2nc(-c3ccc(Cl)cc3)cs2)cc1`, for which the mitochondrial superoxide is 1.56 ± 0.01.

As to `CC(C)(C#N)c1ccc(N2C(=O)OCc3cnc4ccc(-c5cnc6ccccc6c5)cc4c32)cc1`, the mitochondrial superoxide came out at 1.48 ± 0.056.

Molecule `Cn1cc(-c2ccc3nnc(Sc4ccc5ncccc5c4)n3n2)cn1` gave a mitochondrial superoxide of 1.4 ± 0.04.

With `CO[C@H]1C[C@@H]2CC[C@@H](C)[C@@](O)(O2)C(=O)C(=O)N2CCCC[C@H]2C(=O)O[C@H]([C@H](C)C[C@@H]2CC[C@@H](OCCO)[C@H](OC)C2)CC(=O)[C@H](C)/C=C(\C)[C@@H](O)[C@@H](OC)C(=O)[C@H](C)C[C@H](C)/C=C/C=C/C=C/1C` [Everolimus (RAD001)], the mitochondrial superoxide turned out to be 1.42 ± 0.028.

`Cc1[nH]c(/C=C2\C(=O)Nc3ccc(S(=O)(=O)Cc4c(Cl)cccc4Cl)cc32)c(C)c1C(=O)N1CCC[C@@H]1CN1CCCC1` gave a mitochondrial superoxide of 1.61 ± 0.027.

`CN1CCN(C2CCN(C(=O)Nc3cc(Oc4ccc(NC(=O)C5(C(=O)Nc6ccc(F)cc6)CC5)c(F)c4)ccn3)CC2)CC1` [Golvatinib (E7050)] gave a mitochondrial superoxide of 1.08 ± 0.075.

`Cn1cnc(-c2cc3nccc(Oc4ccc(NC(=S)NC(=O)Cc5ccccc5)cc4F)c3s2)c1` came in with a mitochondrial superoxide of 1.14 ± 0.057.

Molecule `Cn1cc(C2=C(c3cn(CCCSC(=N)N)c4ccccc34)C(=O)NC2=O)c2ccccc21` [Ro 31-8220 Mesylate] gave a mitochondrial superoxide of 1.6 ± 0.0078.

`CCN(CC)CCCC(C)Nc1nc(C)cc(Nc2ccc3nc(C)cc(N)c3c2)n1` (configuration not stated) returned a mitochondrial superoxide of 1.53 ± 0.051.

As for `Cn1cc(-c2ccc3ncc(Cc4ccc5ncccc5c4)n3n2)cn1`, the mitochondrial superoxide was 1.34 ± 0.053.

In turn, `CC[C@@H]1C(=O)N(C)c2cnc(Nc3ccc(C(=O)N[C@H]4CC[C@H](N5CCN(CC6CC6)CC5)CC4)cc3OC)nc2N1C(C)C` [Volasertib (BI 6727)] returned a mitochondrial superoxide of 1.27 ± 0.026.

As for `CS(=O)(=O)N1CCc2c(-c3cnc(N)nc3)nc(N3CCOCC3)nc21`, the mitochondrial superoxide came out at 1.48 ± 0.024.

`CC(=O)Nc1cccc(-n2c(=O)n(C3CC3)c(=O)c3c(Nc4ccc(I)cc4F)n(C)c(=O)c(C)c32)c1` displayed a mitochondrial superoxide of 1.44 ± 0.066.

In turn, `CO[C@H]1C[C@@H]2CC[C@@H](C)[C@@](O)(O2)C(=O)C(=O)N2CCCC[C@H]2C(=O)O[C@H]([C@H](C)C[C@@H]2CC[C@@H](OP(C)(C)=O)[C@H](OC)C2)CC(=O)[C@H](C)/C=C(\C)[C@@H](O)[C@@H](OC)C(=O)[C@H](C)C[C@H](C)/C=C/C=C/C=C/1C` [Ridaforolimus (Deforolimus, MK-8669)] yielded a mitochondrial superoxide of 1.592 ± 0.0072.

`Cc1cc2c(F)c(Oc3ncnn4cc(OC[C@@H](C)OC(=O)[C@H](C)N)c(C)c34)ccc2[nH]1` registered a mitochondrial superoxide of 1.46 ± 0.058.

Take `O=c1cc(N2CCOCC2)oc2c(-c3ccccc3)cccc12`: the mitochondrial superoxide was 1.41 ± 0.086.

Consider `CCc1nc(-c2cccc(C)c2)c(-c2ccnc(NC(=O)c3ccccc3)c2)s1`, for which the mitochondrial superoxide came to 1.17 ± 0.022.

Molecule `O=C(O)[C@]1(Cc2cccc(Nc3nccs3)n2)CC[C@@H](Oc2cccc(Cl)c2F)CC1` displayed a mitochondrial superoxide of 1.39 ± 0.086.

In turn, `CN1CCN(CCOc2cc(OC3CCOCC3)c3c(Nc4c(Cl)ccc5c4OCO5)ncnc3c2)CC1` [Saracatinib (AZD0530)] gave a mitochondrial superoxide of 1.63 ± 0.047.

On to `O=Nc1c(-c2c(O)[nH]c3cc(Br)ccc23)[nH]c2ccccc12`, for which the mitochondrial superoxide is 1.43 ± 0.041.

With `C[C@@]1(C(=O)Nc2ccc(F)nc2)CCCN1c1nc(Nc2cc(C3CC3)n[nH]2)c2cccn2n1`, the mitochondrial superoxide amounted to 1.43 ± 0.06.
